# HP1b binding inh = blocks HP1-beta chromodomain binding to methylated histone tails. actives 0.56% (n = 390,000). AlphaScreen HP1-beta / biotin-H3K9me3 peptide binding. AID 540317. Potency, µM (doses to about 114 µM), inactives show at the top dose activity change, negative = inhibition, usual class: inhibitors. P83916; note: nearly all actives have a fitted effect of over 70% in size
#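 HP1-beta protein (50 nM final) preincubated 30 min at room temperature with biotinylated H3(1-18)K9me3 peptide (50 nM) in PBS pH 7.4, 0.01% Tween-20, then compound added for 30 min. AlphaScreen streptavidin donor/nickel chelate acceptor beads (10 ug/mL final), 30 min dark, luminescence read.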
# JMJD2A Tudor = blocks the human JMJD2A Tudor domain; O75164; Potency, µM (series often up to 114 µM), for the others: at the highest dose activity change, negative = inhibition, actives largely listed as inhibitors; AlphaScreen JMJD2A-Tudor / H3K4me3 peptide binding; actives 4.4% (n = 390,000); note: % is set by controls: 0 for no effect and ±100 for the full control effect; nearly all actives have a fitted effect of over 50% in size
# Target sequence (O75164 whole entry, looked up, the tested form may be a part): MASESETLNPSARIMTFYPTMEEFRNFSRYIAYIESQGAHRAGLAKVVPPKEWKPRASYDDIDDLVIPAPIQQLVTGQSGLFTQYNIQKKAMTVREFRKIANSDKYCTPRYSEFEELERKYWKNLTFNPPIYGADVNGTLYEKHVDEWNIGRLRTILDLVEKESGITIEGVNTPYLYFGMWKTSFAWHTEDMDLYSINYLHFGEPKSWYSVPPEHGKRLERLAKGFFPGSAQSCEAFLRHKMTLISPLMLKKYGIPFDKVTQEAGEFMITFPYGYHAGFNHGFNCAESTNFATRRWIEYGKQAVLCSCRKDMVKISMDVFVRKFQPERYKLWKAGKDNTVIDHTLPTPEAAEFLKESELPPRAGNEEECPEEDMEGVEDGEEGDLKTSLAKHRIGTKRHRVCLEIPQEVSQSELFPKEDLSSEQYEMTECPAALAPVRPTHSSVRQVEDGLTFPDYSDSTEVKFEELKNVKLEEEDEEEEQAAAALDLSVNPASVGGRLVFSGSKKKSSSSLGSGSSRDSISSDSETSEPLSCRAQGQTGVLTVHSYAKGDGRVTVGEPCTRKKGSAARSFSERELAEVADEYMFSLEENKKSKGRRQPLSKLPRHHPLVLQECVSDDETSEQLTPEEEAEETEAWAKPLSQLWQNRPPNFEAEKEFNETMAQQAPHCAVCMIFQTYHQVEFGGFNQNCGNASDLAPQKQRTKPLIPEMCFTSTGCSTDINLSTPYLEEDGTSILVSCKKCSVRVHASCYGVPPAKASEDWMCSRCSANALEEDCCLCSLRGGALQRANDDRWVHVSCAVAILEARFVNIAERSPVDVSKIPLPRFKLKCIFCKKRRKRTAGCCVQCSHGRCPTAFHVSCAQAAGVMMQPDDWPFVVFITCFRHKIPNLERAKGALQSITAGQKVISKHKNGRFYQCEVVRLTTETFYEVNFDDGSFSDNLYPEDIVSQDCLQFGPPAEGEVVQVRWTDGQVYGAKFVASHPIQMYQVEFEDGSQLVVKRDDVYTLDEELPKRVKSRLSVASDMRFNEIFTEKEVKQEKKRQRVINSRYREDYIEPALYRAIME
# G9a block = blocks human histone lysine methyltransferase G9a; Q96KQ7; G9a H3K9 monomethylation, AlphaScreen, 2 h; Potency, µM (doses to about 102 µM), for inactives: top-dose activity, negative = inhibition, actives largely listed as inhibitors; actives 8.8% (n = 350,000); note: % is set by controls: 0 for no effect and ±100 for the full control effect; nearly all actives have a fitted effect of over 75% in size
#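 G9a (20 nM) preincubated 15 min RT with compounds, then 500 nM biotinylated H3K9 peptide and 20 uM SAM added; 2 h RT reaction. Monomethyl-H3K9 product detected by AlphaScreen with anti-H3K9me1 antibody, streptavidin donor and anti-rabbit IgG acceptor beads.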
# GLS inh = blocks human kidney-isoform glutaminase activity | O94925 | GLS enzymatic activity, qHTS titration | Potency, µM (doses to about 45.5 µM), for inactives: at the highest dose activity change, negative = inhibition, most hits filed as inhibitors | actives 0.21% (n = 410,000) | AID 624170; note: % is set by controls: 0 for no effect and ±100 for the full control effect
#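 hKGA in 45 mM KH2PO4 pH 8.2, 0.02% Tween-20 with pin-transferred compounds; 1 mM L-glutamine (stock) plus glutamate oxidase/HRP/Amplex Red coupling added. Fluorescence read initially and after 30 min at RT.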
# BAZ2B block = blocks human BAZ2B. Q9UIF8. AlphaScreen BAZ2B-H3K14Ac peptide displacement. Potency, µM (series often up to 114 µM), for inactives: top-dose activity change, negative = inhibition, usual class: inhibitors. actives 4.4% (n = 360,000). AID 504333; note: % is set by controls: 0 for no effect and ±100 for the full control effect; nearly all actives have a fitted effect of over 60% in size
#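 In this displacement format the biotinylated H3(5-23) peptide acetylated at Lys14 serves as ligand at 50 nM, with BAZ2B at 50 nM in PBS pH 7.4 containing 0.01% Tween-20. Donor and acceptor beads are 10 ug/mL final.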
# * hit, by the source's call; ? = inconclusive; . = no result shown; [ ] = dose if it differs, or a comment. Shown are actives, neighbours in structure and some others; about 10% of the full set was active somewhere. Calls come from the whole dose curve; as a rule, active = well fitted curve in the direction sought with a large enough effect; inconclusive = small, poorly fitted or top-dose-only effect, or another doubt; inactive = no such curve, though single readings can be large; an effect the other way counts as inactive or inconclusive. Potency is the fitted concentration of half-maximal effect.
SMILES,HP1b binding inh,JMJD2A Tudor,G9a block,GLS inh,BAZ2B block
COc1cc(OC)cc(C(=O)OCC(=O)Nc2ccc(N3CCCCC3)cc2)c1,30%,0%,10µM*,16%,-6%
O=C(Nc1cccc(Cl)c1)c1ccc2nc(CCc3ccccc3)oc2c1,16%[57 µM],-5%,0%[59 µM],-11%,4%
Cn1c(NNC(=O)C(c2ccccc2)c2ccccc2)cc(=O)n(C)c1=O,13%,-3%,-33%,8.9µM*,0%
CCCNC(=S)Nc1ccc(S(N)(=O)=O)cc1,16%,-11%[57.1 µM],2%,9%,0%
N#Cc1c(SCc2ccccc2)sc(C(=O)c2ccccc2)c1N,32%,-4%,11µM*,0%,-1%
COc1ccc(-c2cn3c4c(sc3n2)CCCC4)cc1,28%,12%,50µM*,.,?
O=C(O)C1Cc2ccccc2CN1C(=O)COc1ccc(Br)cc1 (configuration not stated),6%,?,50µM*,0%,.
O=C(CSc1ccc2nnc(-c3cccnc3)n2n1)N1CCc2ccccc21,.,.,?,.,-2%
Brc1ccc2nc(-c3cccs3)c(NCC3CCCO3)n2c1 (configuration not stated),18%,-24%,.,18%,50µM*
COC(=O)c1ccc(NC(=O)c2ccc3c(c2)NC(=O)C2CCCN32)cc1 (configuration not stated),.,.,10µM*,.,50µM*
Cc1cc([N+](=O)[O-])cnc1Sc1nccn1C,35%,-9%,18%[59 µM],2%,50µM*
COCCn1c(-c2ccc(OC)cc2)c(-c2ccc(OC)cc2)oc1=O,-12%,-14%,-21%[2.33 µM],2%,35µM*
O=C(c1cc([N+](=O)[O-])ccc1N1CCOCC1)N1CCN(S(=O)(=O)c2ccc(F)cc2)CC1,39%,-11%,3%[59 µM],2%,10%
Cc1ccc(C(=O)O)cc1-c1ccc(/C=C2/NC(=O)N(c3ccccc3)C2=O)o1,?,50µM*,10µM*,?,32µM*
O=C(CS(=O)(=O)Cc1ccccc1)NCc1ccccc1Cl,35%,-13%,?,9%,-9%
CC1Nc2ccccc2C(=O)N1NC(=O)c1ccc(Br)cc1 (configuration not stated),24%,10%,29%,-8%,.
CSc1cccc(NC(=S)N(CCCN2CCCC2)Cc2cccn2Cc2ccc(Cl)cc2)c1,-14%,20µM*,35µM*,-16%,25µM*
CCc1nn(CC(=O)Nc2ccc(N(CC)CC)cc2C)c(=O)c2cc3sccc3n12,9%,-13%,?,2%,-15%
c1ccc(Sc2ncccn2)nc1,17%,-9%,32µM*,-2%,-2%
Cc1ccc(C(=O)NNC(=S)Nc2cccc3ccccc23)s1,-18%,-14%,35µM*,31%,3%
COc1cccc(-n2ccnc2SCC(=O)NCc2ccccc2)c1,-1%,-22%,?,5%,-7%
O=C(O)/C=C/c1ccc(OCc2cccc(F)c2)cc1,-2%,14µM*,-29%,-12%,-13%
Cc1ccc(C(=O)C2=C(O)C(=O)N(Cc3cccnc3)C2c2ccc(Br)cc2)o1 (configuration not stated),8%,-20%,?,0%,-1%
COc1ccc(S(=O)(=O)N2CCOCC2)cc1NC(=O)CCNC(=O)c1ccc(Br)cc1,8%,-14%,16µM*,-14%,1%
Cc1cccc(OCCn2c(=S)[nH]c3ccccc32)c1,-61%,?,1.6µM*,-6%,?
SMILES,HP1b binding inh,JMJD2A Tudor,G9a block,GLS inh,BAZ2B block
N#Cc1ccc(S(=O)(=O)NC2CC2)cc1,32%,-7%,7.9µM*,13%,?
COc1ccccc1N(Cc1cc(=O)[nH]c2ccccc12)C(C)=O,0%,-12%,?,1%,0%
CC(C)C1C(=O)N(Cc2cn(CC3CCCCC3)nn2)CCS(=O)(=O)N1Cc1ccc(-c2cccc(CO)c2)cc1 (configuration not stated),.,.,.,-4%,.
CC1=Nn2c(nnc2-c2ccccc2F)SC1,23%,-16%,-45%[12.7 µM],3%,2%
Cc1cc(OCC(O)CN2CCN(c3cccc(Cl)c3)CC2)ccc1Cl (configuration not stated),6%,79µM*,-9%[59 µM],6%,-13%
CCOC(=O)C(Cc1ccccc1)C(=O)Nc1ccc(N(CC)CC)cc1 (configuration not stated),?,50µM*,3.5µM*,15%,?
O=C(Nc1ccc2nc(-c3ccco3)c(-c3ccco3)nc2c1)N1CCN(c2ccccn2)CC1,25µM*,?,2.5µM*,-9%,?
NC1=NC(=O)/C(=C/c2ccc(Br)cc2)S1,28%,-4%,13%[0.501 µM],1%,-28%
CC(C)CCOc1ccc(C(=O)NCC(c2ccco2)N(C)C)cc1 (configuration not stated),-8%,-28%,50µM*,14%,-4%
CN(C)c1ccc(/C=C2\CCCCC2=O)cc1,-9%,?,50µM*,21%,?
CC(CCN1CCN(c2ccccc2)CC1)c1ccccc1 (configuration not stated),5%,-30%,?,18%,?
C=CCn1c(CSCc2ccccc2)nnc1SCC(=O)N1CCN(c2ccccc2)CC1,15%,-19%,25µM*,2%,-29%
NC(Cc1ccccc1)c1csc(Nc2nccc(C(F)(F)F)n2)n1 (configuration not stated),.,.,.,5%,.
C/C(=N/NC(=O)CNC(=O)c1cccnc1)c1cccc([N+](=O)[O-])c1,28%,-9%,66%[59 µM],3%,-16%
CCOC(=O)c1ccccc1NC(=O)Cn1c(=O)n(CCCC(=O)NCc2ccc3c(c2)OCO3)c(=O)c2ccccc21,54%,-9%,-21%[59 µM],-5%,5%
COc1cc(C2/C(=C(/O)c3ccccc3)C(=O)C(=O)N2c2ccccn2)ccc1O (configuration not stated),2%,?,-30%,8.9µM*,-20%
Cc1ccc(/C=C2\SC(=S)N(CCCC(=O)N3CCOCC3)C2=O)cc1,?,20µM*,.,3%,11µM*
O=C(CSc1nc2ccccc2[nH]1)NCc1ccc2c(c1)OCO2,15%,-2%,25µM*,1%,-9%
CC(=O)c1ccc(NC(=O)C(C)N2CCN(C/C=C/c3ccccc3)CC2)cc1 (configuration not stated),6%,-21%,-9%,-14%,?
CCOC(=O)CNC(=S)n1cnc(N)n1,25%,-8%,6%,1%,79µM*
COC(=O)c1ccc2c(=O)n(CCCCCC(=O)NCc3ccc(Cl)cc3)c(=O)[nH]c2c1,27%,-17%,9%[59 µM],-27%,-2%
O=C(Nc1nnc(SCc2ccccc2)s1)c1cccc([N+](=O)[O-])c1,-3%,-24%,79µM*,10%,-7%
COc1ccc(S(=O)(=O)Nc2cc3c4c(c2)CC(=O)N4CCC3)cc1,-4%,-16%,32µM*,7%,-20%

# Source: PubChem (National Center for Advancing Translational Sciences (NCATS))
